Results from the supplement of paper PMC8728848.
This excerpt belongs to a sample that is enriched for the strongest signals.

How the values were obtained:
Assay in all cases: glycan array binding signal (z-score within array); higher = stronger binding
Settings in all cases: glycan notation: IUPAC condensed, linker removed
[1] = target: Neu5Ac(a2-6)Gal(b1-4)GlcNAc(b1-2)Man(a1-3)Man(b1-4)GlcNAc(b1-4)GlcNAc
In short: (§1)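 The Consortium for Functional Glycomics database supplied 3228 glycan arrays, of which those lacking an available protein sequence were dropped. The binding signal, a within-array Z-score, was averaged across arrays of the same protein sequence and across linkers. Negative scores can be read as non-binding.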

[2] = target: Neu5Ac(a2-6)Gal(b1-4)GlcNAc(b1-2)Man(a1-3)[GlcNAc(b1-2)Man(a1-6)]Man(b1-4)GlcNAc(b1-4)GlcNAc
In short: as §1

[3] = target: Fuc(a1-2)Gal(b1-3)GalNAc(b1-3)Gal
In short: as §1

Fuc(a1-2)Gal(b1-4)Glc = target: Fuc(a1-2)Gal(b1-4)Glc
In short: as §1

[4] = target: Fuc(a1-2)Gal(b1-4)GlcNAc(b1-3)Gal(b1-4)GlcNAc(b1-3)Gal(b1-4)GlcNAc
In short: as §1

[5] = target: Fuc(a1-2)Gal(b1-4)[Fuc(a1-3)]GlcNAc(b1-3)Gal(b1-4)[Fuc(a1-3)]GlcNAc
In short: as §1

[6] = target: Fuc(a1-2)[Gal(a1-4)]Gal(b1-4)GlcNAc
In short: as §1

[7] = target: Fuc(a1-2)[GalNAc(a1-4)]Gal(b1-4)GlcNAc
In short: as §1

[8] = target: Fuc(a1-3)[Gal(b1-4)]Glc6S
In short: as §1

[9] = target: Fuc(a1-3)[Gal(b1-4)]GlcNAc(b1-2)Man(a1-6)[Gal(b1-4)GlcNAc(b1-2)Man(a1-3)]Man(b1-4)GlcNAc(b1-4)GlcNAc
In short: as §1

[10] = target: Fuc(a1-3)[Gal(b1-4)]GlcNAc(b1-4)Gal(b1-4)[Fuc(a1-3)]GlcNAc(b1-4)Gal(b1-4)[Fuc(a1-3)]GlcNAc
In short: as §1

[11] = target: Fuc(a1-3)[Neu5Ac(a2-3)]Gal(b1-4)GlcNAc(b1-3)GalNAc
In short: as §1

[12] = target: Gal(b1-3)[Fuc(a1-4)]GlcNAc
In short: as §1

[13] = target: Gal(b1-3)[Neu5Ac(b2-6)]GalNAc
In short: as §1

[14] = target: Gal(b1-4)GalNAc(a1-3)[Fuc(a1-2)]Gal(b1-4)GlcNAc
In short: as §1

Gal3S(b1-3)GalNAc = target: Gal3S(b1-3)GalNAc
In short: as §1

Gal3S(b1-4)Glc6S = target: Gal3S(b1-4)Glc6S
In short: as §1

Gal6S(b1-4)Glc = target: Gal6S(b1-4)Glc
In short: as §1

Glc(b1-6)Glc = target: Glc(b1-6)Glc
In short: as §1

[15] = target: GlcNAc(b1-3)Gal(b1-4)GlcNAc(b1-3)Gal(b1-4)GlcNAc
In short: as §1

[16] = target: GlcNAc(b1-3)[GlcNAc(b1-6)]Gal(b1-4)GlcNAc
In short: as §1

[17] = target: GlcNAc(b1-4)[GlcNAc(b1-6)]GalNAc
In short: as §1

[18] = target: Man(a1-2)Man(a1-2)Man(a1-3)Man
In short: as §1

[19] = target: Man(a1-3)[Man(a1-6)]Man(a1-6)[Man(a1-3)]Man
In short: as §1

[20] = target: Neu5Ac(a2-3)Gal(b1-4)GlcNAc(b1-6)[Gal(b1-3)]GalNAc
In short: as §1

Neu5Ac(a2-8)Neu5Ac = target: Neu5Ac(a2-8)Neu5Ac
In short: as §1

[21] = target: Neu5Ac(a2-8)Neu5Ac(a2-3)[GalNAc(b1-4)]Gal(b1-4)Glc
In short: as §1

[22] = target: Neu5Ac(a2-8)Neu5Ac(a2-8)Neu5Ac(a2-8)Neu5Ac(a2-3)[GalNAc(b1-4)]Gal(b1-4)Glc
In short: as §1

[23] = target: Neu5Ac9Ac(a2-3)Gal(b1-4)GlcNAc
In short: as §1

[24] = target: Fuc(a1-2)Gal(b1-4)[Fuc(a1-3)]GlcNAc(b1-2)Man(a1-3)[Fuc(a1-2)Gal(b1-4)[Fuc(a1-3)]GlcNAc(b1-2)Man(a1-6)]Man(b1-4)GlcNAc(b1-4)GlcNAc
In short: as §1

[25] = target: Fuc(a1-3)[Gal3S(b1-4)]Glc6S
In short: as §1

Gal(a1-3)Gal(b1-4)Glc = target: Gal(a1-3)Gal(b1-4)Glc
In short: as §1

Gal(a1-3)GalNAc = target: Gal(a1-3)GalNAc
In short: as §1

Gal(b1-3)GalNAc = target: Gal(b1-3)GalNAc
In short: as §1

[26] = target: Gal(b1-3)[Fuc(a1-4)]GlcNAc(b1-2)Man(a1-3)[Gal(b1-3)[Fuc(a1-4)]GlcNAc(b1-2)Man(a1-6)]Man(b1-4)GlcNAc(b1-4)GlcNAc
In short: as §1

[27] = target: Gal(b1-4)GlcNAc(b1-3)Gal(b1-4)GlcNAc(b1-3)Gal(b1-4)GlcNAc
In short: as §1

[28] = target: Gal3S(b1-4)[Fuc(a1-3)]Glc
In short: as §1

GalNAc(a1-3)GalNAc = target: GalNAc(a1-3)GalNAc
In short: as §1

GalNAc(b1-3)GalNAc = target: GalNAc(b1-3)GalNAc
In short: as §1

[29] = target: GalNAc(b1-4)GlcNAc(b1-2)Man(a1-3)[GalNAc(b1-4)GlcNAc(b1-2)Man(a1-6)]Man(b1-4)GlcNAc(b1-4)GlcNAc
In short: as §1

GlcA(b1-3)GlcNAc = target: GlcA(b1-3)GlcNAc
In short: as §1

[30] = target: GlcNAc(a1-3)Gal(b1-4)GlcNAc
In short: as §1

[31] = target: GlcNAc(a1-4)Gal(b1-3)GlcNAc
In short: as §1

[32] = target: GlcNAc(b1-2)Gal(b1-3)GalNAc
In short: as §1

[33] = target: GlcNAc(b1-3)Gal(b1-3)GalNAc
In short: as §1

[34] = target: GlcNAc(b1-3)[GlcNAc(b1-4)][GlcNAc(b1-6)]GlcNAc
In short: as §1

[35] = target: Man(a1-2)Man(a1-3)[Man(a1-6)]Man(a1-6)[Man(a1-2)Man(a1-3)]Man(b1-4)GlcNAc(b1-4)GlcNAc
In short: as §1

Neu5Ac(a2-3)Gal = target: Neu5Ac(a2-3)Gal
In short: as §1

[36] = target: Neu5Ac(a2-3)Gal(b1-3)[Neu5Ac(a2-6)]GalNAc
In short: as §1

[37] = target: Neu5Ac(a2-3)Gal(b1-4)GlcNAc(b1-3)Gal(b1-4)[Fuc(a1-3)]GlcNAc
In short: as §1

[38] = target: Neu5Ac(a2-3)Gal(b1-4)[Fuc(a1-3)]GlcNAc(b1-6)[Gal(b1-3)]GalNAc
In short: as §1

[39] = target: Neu5Ac(a2-3)[GalNAc(b1-4)]Gal(b1-4)GlcNAc
In short: as §1

[40] = target: Neu5Ac(a2-8)Neu5Ac(a2-8)Neu5Ac(a2-3)[GalNAc(b1-4)]Gal(b1-4)Glc
In short: as §1

Neu5Gc(a2-6)GalNAc = target: Neu5Gc(a2-6)GalNAc
In short: as §1

B1: Neuropilin-2 (Homo sapiens), O60462 (protein)
chain: MDMFPLTWVFLALYFSRHQVRGQPDPPCGGRLNSKDAGYITSPGYPQDYPSHQNCEWIVYAPEPNQKIVLNFNPHFEIEKHDCKYDFIEIRDGDSESADLLGKHCGNIAPPTIISSGSMLYIKFTSDYARQGAGFSLRYEIFKTGSEDCSKNFTSPNGTIESPGFPEKYPHNLDCTFTILAKPKMEIILQFLIFDLEHDPLQVGEGDCKYDWLDIWDGIPHVGPLIGKYCGTKTPSELRSSTGILSLTFHTDMAVAKDGFSARYYLVHQEPLENFQCNVPLGMESGRIANEQISASSTYSDGRWTPQQSRLHGDDNGWTPNLDSNKEYLQVDLRFLTMLTAIATQGAISRETQNGYYVKSYKLEVSTNGEDWMVYRHGKNHKVFQANNDATEVVLNKLHAPLLTRFVRIRPQTWHSGIALRLELFGCRVTDAPCSNMLGMLSGLIADSQISASSTQEYLWSPSAARLVSSRSGWFPRIPQAQPGEEWLQVDLGTPKTVKGVIIQGARGGDSITAVEARAFVRKFKVSYSLNGKDWEYIQDPRTQQPKLFEGNMHYDTPDIRRFDPIPAQYVRVYPERWSPAGIGMRLEVLGCDWTDSKPTVETLGPTVKSEETTTPYPTEEEATECGENCSFEDDKDLQLPSGFNCNFDFLEEPCGWMYDHAKWLRTTWASSSSPNDRTFPDDRNFLRLQSDSQREGQYARLISPPVHLPRSPVCMEFQYQATGGRGVALQVVREASQESKLLWVIREDQGGEWKHGRIILPSYDMEYQIVFEGVIGKGRSGEIAIDDIRISTDVPLENCMEPISAFAGENFKVDIPEIHEREGYEDEIDDEYEVDWSNSSSATSGSGAPSTDKEKSWLYTLDPILITIIAMSSLGVLLGATCAGLLLYCTCSYSGLSSRSCTTLENYNFELYDGLKHKVKMNHQKCCSEA
glycan array binding signal (z-score) [1]: -0.201
glycan array binding signal (z-score) [2]: -0.609

B2: Flo5 (Saccharomyces cerevisiae), P38894 (protein)
chain: MGSSHHHHHHSSGLVPRGSHMSGATEACLPAGQRKSGMNINFYQYSLKDSSTYSNAAYMAYGYASKTKLGSVGGQTDISIDYNIPCVSSSGTFPCPQEDSYGNWGCKGMGACSNSQGIAYWSTDLFGFYTTPTNVTLEMTGYFLPPQTGSYTFSFATVDDSAILSVGGSIAFECCAQEQPPITSTNFTINGIKPWDGSLPDNITGTVYMYAGYYYPLKVVYSNAVSWGTLPISVELPDGTTVSDNFEGYVYSFDDDLSQSNCTIPDPSIH
glycan array binding signal (z-score) [3]: 1.59
glycan array binding signal (z-score) (Fuc(a1-2)Gal(b1-4)Glc): 1.59
glycan array binding signal (z-score) [4]: -0.14
glycan array binding signal (z-score) [5]: -0.205
glycan array binding signal (z-score) [6]: -0.23
glycan array binding signal (z-score) [7]: 3.78
glycan array binding signal (z-score) [8]: -0.024
glycan array binding signal (z-score) [9]: -0.206
glycan array binding signal (z-score) [10]: -0.162
glycan array binding signal (z-score) [11]: -0.232
glycan array binding signal (z-score) [12]: -0.153
glycan array binding signal (z-score) [13]: -0.121
glycan array binding signal (z-score) [14]: -0.189
glycan array binding signal (z-score) (Gal3S(b1-3)GalNAc): -0.17
glycan array binding signal (z-score) (Gal3S(b1-4)Glc6S): 8.31
glycan array binding signal (z-score) (Gal6S(b1-4)Glc): -0.082
glycan array binding signal (z-score) (Glc(b1-6)Glc): -0.203
glycan array binding signal (z-score) [15]: -0.027
glycan array binding signal (z-score) [16]: -0.156
glycan array binding signal (z-score) [17]: -0.139
glycan array binding signal (z-score) [18]: 6.07
glycan array binding signal (z-score) [19]: 3.11
glycan array binding signal (z-score) [20]: -0.196
glycan array binding signal (z-score) (Neu5Ac(a2-8)Neu5Ac): -0.148
glycan array binding signal (z-score) [21]: -0.104
glycan array binding signal (z-score) [22]: -0.149
glycan array binding signal (z-score) [23]: -0.126

B3: CTLX (Homo sapiens), Q6UXS0 (protein)
chain: SLCPLFWMEFKGHCYRFFPLNKTWAEADLYCSEFSVGRKSAKLASIHSWEENVFVYDLVNSCVPGIPADVWTGLHDHRQEGQFEWTDGSSYDYSYWDGSQPDDGVHADPEEEDCVQIWYRPTSALRSWNDNTCSRKFPFVCKIPSLTIH
glycan array binding signal (z-score) [3]: 0.292
glycan array binding signal (z-score) [24]: 3.01
glycan array binding signal (z-score) [25]: 5.87
glycan array binding signal (z-score) (Gal(a1-3)Gal(b1-4)Glc): 1.11
glycan array binding signal (z-score) (Gal(a1-3)GalNAc): -1.04
glycan array binding signal (z-score) (Gal(b1-3)GalNAc): 0.235
glycan array binding signal (z-score) [26]: 4.2
glycan array binding signal (z-score) [27]: -0.836
glycan array binding signal (z-score) [28]: -0.137
glycan array binding signal (z-score) (GalNAc(a1-3)GalNAc): -0.619
glycan array binding signal (z-score) (GalNAc(b1-3)GalNAc): -0.421
glycan array binding signal (z-score) [29]: 0.305
glycan array binding signal (z-score) (GlcA(b1-3)GlcNAc): 0.103
glycan array binding signal (z-score) [30]: -0.363
glycan array binding signal (z-score) [31]: 3.54
glycan array binding signal (z-score) [32]: -0.988
glycan array binding signal (z-score) [33]: 4.33
glycan array binding signal (z-score) [34]: -0.646
glycan array binding signal (z-score) [35]: -0.346
glycan array binding signal (z-score) (Neu5Ac(a2-3)Gal): -0.528
glycan array binding signal (z-score) [36]: 0.498
glycan array binding signal (z-score) [37]: -0.47
glycan array binding signal (z-score) [38]: 4
glycan array binding signal (z-score) [39]: -0.041
glycan array binding signal (z-score) [40]: -1.09
glycan array binding signal (z-score) (Neu5Gc(a2-6)GalNAc): -0.736
